Measured values as given in PubChem BioAssay.
Values joined by “and” are separate entries in the source; they are usually repeats but may differ in a detail not shown here. Identical values can stand only once. Active and inactive are the calls of the source.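 How the source made its calls, unless noted: active means inhibition at or above 50% relative to wild type and mutant plate controls; inactive means inhibition below 50%.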

Columns and labels:
[1] = inhibitors of TNFa-induced NFkB p65 translocation, primary screen, imaging, HUVEC, MLSMR starter and 10KST1 sets (AID 438;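 active means inhibition above 20% together with a positive visual image hit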;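 further: compound added about 3h40 before a 20 min TNFalpha stimulation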;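 on inhibition: signal is the nuclear over cytoplasmic p65 intensity ratio per well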); settings: HUVEC TNFa-induced p65 nuclear translocation; cell count: measured here: nuclei count (cytotoxicity indicator), at 2.08 µM; inhibition: at 2 µM, stronger effect = higher value, 0% TNFa-plus-vehicle, 100% no-TNFa wells
[2] = reduction of polyQ htt aggregates in cells – imaging, exon1htt(103Q)mCFP cells, high-content imaging, primary screen (AID 483;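 active means visual image review flags a hit and inhibition of aggregation exceeds 20%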;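 further: compound exposure lasted 3 days before fixation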;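 on nuclei count: percent of the per-plate median nuclei count of sample wells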); settings: exon1htt(103Q)mCFP cell line, aggregate imaging, at 2 µM; inhibition of aggregation: stronger effect = higher value; nuclei count: measured here: cell count, toxicity
[3] = endothelial E-selectin expression blockers – imaging, HUVEC, immunofluorescence, MLSMR starter and 10KST1 sets, primary screen (AID 487;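 active means visually confirmed hit in the image check and inhibition above 20%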;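 on inhibition: signal is fraction of cell area covered by stained E-selectin grains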;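 on nuclei count: 100% = median nuclei count of all wells on the same plate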); settings: HUVEC TNFalpha-induced E-selectin immunofluorescence imaging, at 2 µM; inhibition: stronger effect = higher value; nuclei count: measured here: cell number, toxicity
[4] = Primary imaging screen for DUSP6 inhibitors that restore phospho-Erk in transfected HeLa cells, chemical complementation (AID 609;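 active means compounds giving at least 50% inhibition in the cell-based MKP-3 phosphatase rescue imaging test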;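 on inhibition: phospho-Erk level distribution per well compared with pooled transfected vehicle control wells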); settings: HeLa MKP-3 transfected, phospho-Erk imaging KS statistic, at 10 µM, cells stimulated with TPA for 15 min
[5] = target: Dual specificity protein phosphatase 6 (Homo sapiens) (UniProt Q16828); experiment: as above; settings: HeLa MKP-3 transfected, phospho-Erk imaging KS statistic; at 10 µM; stronger effect = higher value; cells stimulated with TPA for 15 min
[6] = target: Voltage-gated potassium channel subunit beta-2 (Rattus norvegicus) (UniProt P62483); experiment: inhibitors of rat Kvbeta2 reductase activity – biochemical, NADPH fluorescence, primary screen (AID 622;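 active means fluorescence slope higher than the sample average by over 3 SD, cut at about -0.22 in these data, passing the limit was not always enough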;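 further: slope of raw intensity against log time taken from 70 to 1610 s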); settings: recombinant KvBeta, 4-cyanobenzaldehyde reduction, at 10 µM, stronger effect = higher value
[7] = target: Voltage-gated potassium channel subunit beta-2 (Rattus norvegicus) (UniProt P62483); experiment: enhancers of rat Kvbeta2 NADPH turnover – biochemical, NADPH fluorescence, primary screen (AID 623;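 active means NADPH fluorescence slope more negative than the mean of all samples by about 3 SD, 99.7% confidence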;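 further: fluorescence intensity change per second fitted from 20 to 320 s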); settings: Recombinant KvBeta, NADPH fluorescence decrease slope, 10 min; at 10 µM; stronger effect = lower value
[8] = target: Alpha-2C adrenergic receptor (Homo sapiens) (UniProt P18825); experiment: compounds altering alpha2C-coupled GIRK flux – cell-based, HEK293 alpha2C/GIRK1/2, thallium flux, primary screen (AID 624;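 active means fluorescence slope after compound addition differing from the mean of all screened samples at 99.7% confidence, in either direction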;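 further: slope of fluorescence ratio to pre-addition baseline per second over 15 to 24 s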); settings: thallium flux BTC fluorescence, at 10 µM, actives lie on both sides
[9] = inhibitors of larval lipid processing in zebrafish, primary screen, whole organism, PED6 fluorescence, gall bladder and intestine (AID 686;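 active means a full or partial loss of lipid-probe fluorescence in the fish gall bladder, intestine or both, judged by eye; inactive means no fluorescence loss, or compound toxic to the fish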;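 further: larvae 5 to 7 days old with five fish per well; signal comes from phospholipase A2 cleavage of quenched PED6 carried via bile; overnight exposure to compound and PED6 before scoring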); settings: Zebrafish larvae PED6 lipid processing, fluorescence scoring; screened at 20 µM (by protocol)
[10] = loss of swimming-algae plug formation – whole organism, Chlamydomonas reinhardtii, WT vs cilia-less mutant, absorbance, 96-well, primary screen (AID 463189); settings: Chlamydomonas reinhardtii gravitaxis, OD600 absorbance, 2 days; at 10 µM; stronger effect = higher value;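 further: 0% = wild type cc124 cells in DMSO and 100% = ciliumless bld1 mutant cells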
[11] = blockers of RIG-like receptor reporter activation – cell-based, Sendai virus stimulus, luciferase, 10K MLSCN set, TLR/RLR signaling modifier project, primary screen (AID 602276;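 active means inhibition at or above 50% at 10 µM; inactive means inhibition below 50%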;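 further: firefly luciferase from ISG56 promoter only with Renilla not read in this screen; 0% = Sendai virus plus DMSO and 100% = medium plus DMSO without virus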); settings: HEK293 RL24 IRF3 luciferase reporter, at 10 µM, stronger effect = higher value
[12] = TLR3 IRF3 reporter activation blockers – cell-based, poly I:C stimulus, luciferase, 10K MLSCN set, primary screen (AID 602277;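 active means inhibition of the reporter signal at or above 50%; inactive means inhibition below 50%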); settings: HEK293-TLR3 RL24 IRF3 luciferase reporter, at 10 µM, stronger effect = higher value
[13] = measured here: cell density z-score
[14] = measured here: nuclear c-Myc green intensity z-score
[15] = measured here: nuclear pErk red intensity z-score, stronger effect = higher value

Dual specificity protein phosphatase 6 (Homo sapiens), sequence (Q16828 whole entry, looked up): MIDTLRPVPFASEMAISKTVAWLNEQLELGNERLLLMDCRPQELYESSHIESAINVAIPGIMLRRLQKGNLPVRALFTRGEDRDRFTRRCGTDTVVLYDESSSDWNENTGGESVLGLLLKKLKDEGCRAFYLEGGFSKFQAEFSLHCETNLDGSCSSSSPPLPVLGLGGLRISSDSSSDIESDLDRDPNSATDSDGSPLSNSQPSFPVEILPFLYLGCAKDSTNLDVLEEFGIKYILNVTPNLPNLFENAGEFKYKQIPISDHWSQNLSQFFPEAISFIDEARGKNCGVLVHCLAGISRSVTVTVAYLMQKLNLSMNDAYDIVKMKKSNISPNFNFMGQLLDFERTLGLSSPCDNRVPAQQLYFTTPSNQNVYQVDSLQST
Voltage-gated potassium channel subunit beta-2 (Rattus norvegicus), sequence (P62483 whole entry, looked up): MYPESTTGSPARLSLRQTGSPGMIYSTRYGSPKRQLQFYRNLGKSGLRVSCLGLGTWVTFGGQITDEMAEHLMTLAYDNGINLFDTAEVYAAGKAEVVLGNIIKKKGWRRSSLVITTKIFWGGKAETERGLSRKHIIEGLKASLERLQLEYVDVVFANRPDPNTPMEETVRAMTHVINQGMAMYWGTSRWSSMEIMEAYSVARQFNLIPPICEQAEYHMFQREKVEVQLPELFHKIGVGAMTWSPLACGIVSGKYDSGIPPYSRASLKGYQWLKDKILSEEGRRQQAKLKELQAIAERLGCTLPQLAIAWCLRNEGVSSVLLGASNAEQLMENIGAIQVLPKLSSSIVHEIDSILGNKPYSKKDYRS
Alpha-2C adrenergic receptor (Homo sapiens), sequence (P18825 whole entry, looked up): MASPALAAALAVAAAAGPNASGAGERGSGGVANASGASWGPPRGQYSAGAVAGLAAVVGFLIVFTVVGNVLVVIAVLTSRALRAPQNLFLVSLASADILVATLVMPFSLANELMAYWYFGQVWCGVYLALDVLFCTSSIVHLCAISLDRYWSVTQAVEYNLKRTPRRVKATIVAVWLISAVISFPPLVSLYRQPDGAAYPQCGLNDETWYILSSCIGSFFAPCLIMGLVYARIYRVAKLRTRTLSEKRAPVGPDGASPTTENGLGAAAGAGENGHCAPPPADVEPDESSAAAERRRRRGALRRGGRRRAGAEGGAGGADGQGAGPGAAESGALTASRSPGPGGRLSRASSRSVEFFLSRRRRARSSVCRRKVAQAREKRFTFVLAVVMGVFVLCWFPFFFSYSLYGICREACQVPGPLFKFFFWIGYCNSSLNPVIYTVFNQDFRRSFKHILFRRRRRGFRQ

Compound | cell count [1] | inhibition [1] | inhibition of aggregation [2] | nuclei count [2] [%] | inhibition [3] | nuclei count [3] [%] | z-score [4, 13] | z-score [4, 14] | z-score [4, 15] | inhibition [5] | fluorescence slope [6] | NADPH fluorescence slope [7] | slope [8] | outcome [9] | inhibition [10] | inhibition [11] | inhibition [12]
OCC(O)CN1CCN(c2ccccc2)CC1 (stereo not drawn) | 605 | -6.5% (inactive) | -0.5% (inactive) | 108 | -69.1% (inactive) | 122 | 0.00928 | 0.0558 | -0.225 | 25.1% (inactive) | -0.455 (inactive) | -1.7e-06 (inactive) | 0.00502 (inactive) | inactive | 19.7% (inactive) | 17.9% (inactive) | 40.8% (inactive)
CCOC(=O)CSC1=C(C#N)C(=O)NC(c2ccc(OC)c(OC)c2)S1 (stereo not drawn) | 561 | -4.2% (inactive) | 12.1% (inactive) | 88.7 | -41.1% (inactive) | 135 | -1.42 | 2.48 | 0.606 | -13.3% (inactive) | -0.509 (inactive) | -5e-05 (inactive) | 0.00555 (inactive) | inactive | -1.59% (inactive) | 12% (inactive) | 11.8% (inactive)
Cn1c(=O)c2[nH]cnc2n(C)c1=O | 656 | -1.4% (inactive) | 12.3% (inactive) | 83.7 | -74.2% (inactive) | 142 | -0.0459 | 0.0873 | -0.896 | 19% (inactive) | -0.453 (inactive) | -2.6e-05 (inactive) | 0.00501 (inactive) | inactive | -1.38% (inactive) and -11.3% (inactive) | 6.67% (inactive) | 32.1% (inactive)
CCn1cc(C(=O)NCc2ccco2)c(=O)c2cc(F)c(N3CCN(C(=O)c4ccco4)CC3)cc21 | 380 | 16.3% (inactive) | 13.6% (inactive) | 99.3 | -117% (inactive) | 118 | 2.14 | -0.717 | 0.644 | 19.4% (inactive) | -0.279 (inactive) | 2.6e-05 (inactive) | 0.00489 (inactive) | inactive | -7.6% (inactive) | 14.3% (inactive) | 13.7% (inactive)
C[C@]12C[C@H](O)[C@H]3[C@@H](CCC4=CC(=O)CC[C@@]43C)[C@@H]1CC[C@@H]2C(=O)CO | 627 | -3.6% (inactive) | -21.5% (inactive) | 101 | -37.7% (inactive) | 102 | 0.905 | 0.0812 | -0.546 | 9.37% (inactive) | -0.526 (inactive) | -4.5e-06 (inactive) | 0.00481 (inactive) | inactive | 3.78% (inactive) and -16.2% (inactive) | 5.57% (inactive) | 32.8% (inactive)
CC(C)COc1nc2ccccc2nc1C(C#N)C(=O)NC1CCCCC1 (stereo not drawn) | 342 | -6.5% (inactive) | 11.7% (inactive) | 98.8 | -27.9% (inactive) | 133 | 0.00555 | 0.614 | 0.00363 | -5.26% (inactive) | -0.423 (inactive) | -0.00013 (inactive) | 0.00573 (inactive) | inactive | 9.16% (inactive) | 13.4% (inactive) | 8.92% (inactive)
c1ccc2c(CC3=NCCN3)cccc2c1 | 547 | -0.9% (inactive) | -4.4% (inactive) | 90.2 | -43.3% (inactive) | 118 | -0.259 | -0.0766 | 1 | 9.37% (inactive) | -0.503 (inactive) | -6.8e-05 (inactive) | 0.00554 (inactive) | inactive | -6.08% (inactive) | 12.4% (inactive) | 36.7% (inactive)
O=C(/C=C/c1ccccc1)c1ccccc1 | 614 | -6.5% (inactive) | -4.6% (inactive) | 98.3 | -56.5% (inactive) | 113 | 0.266 | 0.631 | 0.428 | 23.2% (inactive) | -0.452 (inactive) | -2.2e-05 (inactive) | 0.0047 (inactive) | inactive | 21.2% (inactive) | -12.6% (inactive) | -54.9% (inactive)
CN(Cc1ccccc1)Cc1c[nH]c2ccccc12 | 531 | -15.1% (inactive) | -1% (inactive) | 83.3 | -35.1% (inactive) | 121 | -0.293 | -1.22 | -1.11 | -4.27% (inactive) | -0.409 (inactive) | -4.2e-05 (inactive) | 0.00379 (inactive) | inactive | 22.7% (inactive) | 13.3% (inactive) | 24.2% (inactive)
CC(=O)OCC(=O)[C@@]1(O)CC[C@H]2[C@@H]3CCC4=CC(=O)C=C[C@]4(C)[C@@]3(Cl)[C@@H](Cl)C[C@@]21C | 574 | -7.2% (inactive) | -27.9% (inactive) | 64.3 | -50.9% (inactive) | 118 | 0.892 | 0.179 | 0.325 | 11.3% (inactive) | -0.484 (inactive) | -5.1e-05 (inactive) | 0.00396 (inactive) | inactive | 18.7% (inactive) | 5.49% (inactive) | 38.2% (inactive)
O=C(NC1CCS(=O)(=O)C1)N1CCCCC1 (stereo not drawn) | 486 | 0.6% (inactive) | -3.3% (inactive) | 106 | -68.8% (inactive) | 126 | -0.342 | 1.35 | 0.612 | 1.6e-07% (inactive) | -0.485 (inactive) | -6.6e-05 (inactive) | 0.00544 (inactive) | inactive | -28.4% (inactive) | 11.2% (inactive) | 18.8% (inactive)
Cn1c(=O)c2c(ncn2CCO)n(C)c1=O | 575 | 3.2% (inactive) | -12.9% (inactive) | 102 | -46.8% (inactive) | 114 | -1.46 | -1.4 | -0.23 | 1.38% (inactive) | -0.45 (inactive) | -4.4e-05 (inactive) | 0.00454 (inactive) | inactive | -9.91% (inactive) | 14.7% (inactive) | 34.5% (inactive)
CCCCCCCCNC(C)C(O)c1ccc(SC(C)C)cc1 (stereo not drawn) | 561 | -16% (inactive) | -10.4% (inactive) | 105 | -40.8% (inactive) | 112 | 1.06 | -0.321 | -0.268 | 25.1% (inactive) | -0.477 (inactive) | -6.9e-05 (inactive) | 0.00365 (inactive) | inactive | 151% (active) | 19.5% (inactive) | -3.66% (inactive)
OC[C@H]1O[C@@H](n2cnc3c(NC4CCCC4)ncnc32)[C@H](O)[C@@H]1O | 528 | -13.1% (inactive) | -15.5% (inactive) | 110 | -19.6% (inactive) | 126 | 1.27 | -0.327 | -0.893 | 11.3% (inactive) | -0.459 (inactive) | 2.3e-05 (inactive) | 0.00611 (inactive) | inactive | 30.3% (inactive) | -1.14% (inactive) | 12.9% (inactive)
CCC1(c2ccccc2)C(=O)NCNC1=O | 647 | 3.5% (inactive) | -10.2% (inactive) | 103 | -70% (inactive) | 129 | -0.87 | 2.71 | -0.522 | 5.79% (inactive) | -0.469 (inactive) | -8.7e-06 (inactive) | 0.00482 (inactive) | inactive | -4.31% (inactive) and 28.8% (inactive) | 17% (inactive) | 30.6% (inactive)
CC(=O)[C@@]1(O)CC[C@H]2[C@@H]3C[C@H](C)C4=CC(=O)CC[C@]4(C)[C@H]3CC[C@@]21C | 734 | -6.2% (inactive) | 0.8% (inactive) | 108 | -107% (inactive) | 113 | 1.42 | -0.494 | -1.54 | 3.45% (inactive) | -0.486 (inactive) | -0.000112 (inactive) | 0.0052 (inactive) | inactive | -2.53% (inactive) | -4.16% (inactive) | 43.2% (inactive)
C#CCN(C)Cc1ccccc1 | 613 | -8.1% (inactive) | 11.2% (inactive) | 96.3 | -105% (inactive) | 135 | 1.46 | -0.921 | -1.15 | 13.3% (inactive) | -0.461 (inactive) | -3.5e-05 (inactive) | 0.00478 (inactive) | inactive | -8.12% (inactive) and 10.4% (inactive) | 18.7% (inactive) | 42.3% (inactive)
Cn1nnnc1SCC1=C(C(=O)O)N2C(=O)[C@@H](NC(=O)[C@H](O)c3ccccc3)[C@H]2SC1 | 634 | -4% (inactive) | -4.8% (inactive) | 106 | -44% (inactive) | 107 | 1.21 | 1.9 | -1.92 | 11.3% (inactive) | -0.45 (inactive) | -5.3e-05 (inactive) | 0.00577 (inactive) | inactive | 22.9% (inactive) | 10.3% (inactive) | 42% (inactive)
COc1cc(/C=C/C(=O)CC(=O)/C=C/c2ccc(O)c(OC)c2)ccc1O | 581 | -5.9% (inactive) | -6.4% (inactive) | 105 | -31.2% (inactive) | 119 | -0.124 | 0.198 | 0.203 | -8.38% (inactive) | -0.185 (active) | -1.1e-05 (inactive) | 0.0285 (active) | inactive | 102% (active) | 7.07% (inactive) | 6.1% (inactive)
